# Bioassay records: PubChem, National Center for Advancing Translational Sciences (NCATS)
# GALK inhibitor: galactokinase (human) inhibition; Potency, µM (top dose mostly 57.5 µM), most hits filed as inhibitors; 270,000 tested, 0.007% active; P51570; Purified GALK, Kinase-Glo residual ATP luminescence
# Target sequence (P51570 whole entry, looked up): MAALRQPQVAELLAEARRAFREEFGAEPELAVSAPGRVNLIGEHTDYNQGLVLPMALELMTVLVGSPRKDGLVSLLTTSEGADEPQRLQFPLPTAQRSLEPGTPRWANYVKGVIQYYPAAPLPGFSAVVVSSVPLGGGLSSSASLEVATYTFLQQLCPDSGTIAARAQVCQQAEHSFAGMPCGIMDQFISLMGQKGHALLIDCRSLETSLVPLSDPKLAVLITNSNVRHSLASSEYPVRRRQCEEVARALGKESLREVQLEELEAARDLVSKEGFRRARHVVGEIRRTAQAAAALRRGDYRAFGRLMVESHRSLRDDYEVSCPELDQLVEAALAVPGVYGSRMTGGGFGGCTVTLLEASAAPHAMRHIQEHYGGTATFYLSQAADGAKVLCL
#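 GALK at 5 nM final was combined with compound, 35 uM ATP and 100 uM galactose in HEPES pH8.0 with MgCl2 and DTT. The reaction ran one hour at room temperature before luminescent ATP detection.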
# TrxR1 inh: inhibitors of rat thioredoxin reductase 1; Potency, µM (titrated, usually from 114 µM), usual class: inhibitors; recombinant rTrxR1, NADPH fluorescence consumption, selenite substrate; O89049; 390,000 tested, 1% active; also: nearly all actives have a fitted effect of over 65% in size
#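 Rat TrxR1 (90 nM in the dispensed reagent) was pre-reduced with 400 uM NADPH for 5 min at room temperature, then incubated with compound for 15 min. After 400 uM selenite was added, NADPH fluorescence (Ex 340/Em 450 nm) was followed for 8 min.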
# TrxR1 substrate: rat thioredoxin reductase 1 substrate activity; O89049; Potency, µM (titrated, usually from 114 µM); purified TrxR1 substrate turnover, NADPH consumption readout; 390,000 tested, 0.01% active; also: nearly all actives have a fitted effect of over 50% in size
#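 Rat TrxR1, dispensed at 90 nM, was prereduced with 400 uM NADPH (final) for 5 min at ~22 deg C, then incubated with compound 15 min before 400 uM selenite. A first-read NADPH fluorescence drop versus no-compound background flagged substrates.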
# USP1 inh: inhibitors of human USP1/UAF1 deubiquitinase; O94782; recombinant USP1/UAF1, Ub-Rhodamine cleavage fluorescence; Potency, µM (highest dose often 57.1 µM), usual class: inhibitors; 390,000 tested, 0.23% active; also: nearly all actives have a fitted effect of over 60% in size
#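 High-throughput fluorogenic screen: 1nM USP1/UAF1 complex, Ub-Rho substrate 150nM final, 50mM HEPES pH 7.8 with 0.5mM EDTA, 0.1 mg/ml BSA, 1mM TCEP and 0.01% Tween-20.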
# FBPA coupling cs: coupling enzyme interference in Giardia aldolase counter-screen; coupling enzyme system counterscreen, AmpLite Red fluorescence; activity change, negative = inhibition, % at 58.2 µM, hits read low; 290,000 tested, 0.67% active; AID 2472; in the data active = activity change below about -30%
#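 Activity here indicates interference with the coupling reaction, not aldolase inhibition. Compounds at 57.5 uM final met coupling enzymes for 10 min at RT; substrate and AmpLite Red detection followed, with a 525/598 nm fluorescence read after 20 min.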
# Hits are given with their value; i = inactive; ? = inconclusive; nt = not tested or not shown; ! = not active in a repeat; [ ] = dose if it differs, or a comment. An excerpt weighted towards active compounds, which were near 1.5% of everything screened. Unless noted, calls follow the shape of the dose curve; as a rule, active = well fitted curve in the direction sought with a large enough effect; inconclusive = small, poorly fitted or top-dose-only effect, or another doubt; inactive = no such curve, though single readings can be large; an effect the other way counts as inactive or inconclusive.
SMILES,GALK inhibitor,TrxR1 inh,TrxR1 substrate,USP1 inh,FBPA coupling cs
COc1ccc(N=C2NC(=O)/C(=C/C=C/c3ccccc3)S2)cc1,nt,i,i,i,i
CC(/C=N/NC(=O)Cc1cccs1)=C\c1ccco1,nt,?,i,i,i
O=c1cc(-c2ccc(O)cc2)oc2c(O)c(O)c(O)c(O)c12,nt,16µM,i,10µM,-66
CC[C@@]1(c2ccccc2C)C(=O)N(C(=O)OC)N1C(=O)OC,nt,5.6µM,i,i,i
O/N=C1\CCC\C1=C/c1ccco1,i,?,i,i,i
Brc1ccc(C2C=Cc3ccccc32)cc1 (stereo not given),nt,?,i,nt,nt
CC(C)C[C@H](NC(=O)[C@H](Cc1cnc[nH]1)NC(=O)[C@@H](N)Cc1cnc[nH]1)C(=O)NCC(=O)NCC(=O)N[C@@H](C)C(=O)N[C@@H](CCCCN)C(=O)N[C@@H](CCC(N)=O)C(=O)N[C@@H](C)C(=O)NCC(=O)N[C@@H](CC(=O)O)C(=O)N[C@H](C(=O)O)C(C)C,nt,nt,nt,nt,i
CCOC(=O)N=Nc1c2ccccc2c2nc3no[nH]c3nc12,i,i,i,?,-50.8
Cc1ccc(S(=O)(=O)NC(=O)Nc2ccc(N(C)C)cc2)cc1,i,i,i,18µM,nt
O=C(CSc1ccc(-c2ccccn2)nn1)Nc1ccc(F)cc1F,i,i,i,i,nt
O=C1Nc2ccc(NS(=O)(=O)c3cccs3)c3cccc1c23,i,i,i,i,-55.7
CC(/C=C/c1ccco1)=N/NC(=O)Cc1cccs1,i,40µM,i,i,i
COC(=O)c1ccc(=O)c2nc3/c(=C/O)c(O)cc(=O)c3[nH]c12,nt,56µM,i,?,i
O=C1C(N2CCOCC2)=C(n2nnc3ccccc32)C(=O)c2ccccc21,i,i,i,14µM,-41
O=C(O)CCCN1C(=O)/C(=C/C=C/c2ccco2)SC1=S,i,35µM,i,i,i
Cc1cccc2c(C(O)c3c[nH]c4c(C)cccc34)c[nH]c12,nt,i,i,nt,nt
COc1cc2nc(CC(O)c3nc4cc(OC)c(OC)cc4[nH]3)[nH]c2cc1OC (stereo not given),nt,i,i,nt,nt
NC1=CC(=O)C(=O)c2ccccc21,nt,i,i,15.8µM,nt
CCCn1c(C)cc(/C=C(\C#N)C(=O)OCC(=O)NC(=O)NCC)c1C,i,i,i,i,i
COC(=O)N1C(=O)[C@@](c2ccccc2)(C2CCCCC2)N1C(=O)OC,nt,45µM,i,i,i
CCCOc1ccc(N2C(=O)CC(N(O)c3ccccc3)C2=O)cc1 (stereo not given),i,7.94µM,i,i,i
COC(C(=O)C(O)C(C)O)C1Cc2cc3cc(OC4CC(OC5CC(O)C(O)C(C)O5)C(O)C(C)O4)c(C)c(O)c3c(O)c2C(=O)C1OC1CC(OC2CC(OC3CC(C)(O)C(O)C(C)O3)C(O)C(C)O2)C(O)C(C)O1 (stereo not given),nt,i,i,nt,nt
Cc1ccc(S(=O)(=O)N2CCN(c3nc(-c4cccnc4)nc4ccccc34)CC2)cc1,nt,i,i,nt,nt
O=c1c(C(c2c(O)nc3n(c2=O)CCS3)c2cccc3ccccc23)c(O)nc2n1CCS2,i,11.2µM,i,i,i
OC(CN1C=CCc2ccccc21)c1ccc(Cl)cc1Cl (stereo not given),nt,i,i[0.0914 µM],nt,nt
SMILES,GALK inhibitor,TrxR1 inh,TrxR1 substrate,USP1 inh,FBPA coupling cs
CCOC(=O)NC1(NC2CCCCC2)Oc2ccccc2O1,i,31.6µM,i,i,i
COc1cc2c(NC3CCN(C)CC3)nc(N3CCCN(C)CC3)nc2cc1OCCCCCN(C)C,nt,?,i,nt,nt
COC(=O)C1=C(C)N(Cc2ccco2)C(=O)/C1=C\c1ccc(N(C)C)cc1,i,i,i,i,i
CCN(CC(=O)Nc1cc(Cl)ccc1C)C(=O)CCOc1ccccc1C,i,40µM,i,i,nt
CC(=O)[C@]1(O)Cc2c(O)c3c(c(O)c2[C@@H](O[C@H]2C[C@H](N)[C@H](O)[C@H](C)O2)C1)C(=O)c1c(O)cccc1C3=O,nt,nt,nt,nt,-35
CCOc1ccccc1-c1nc(CN2CCN(C(=O)c3ccco3)CC2)c(C)o1,i,?,i,i,i
Cc1cccc(NC(=S)NC(=O)Cc2ccccc2)c1C,i,56µM,i,i,i
Cc1ccnc2ccc(I)cc12,nt,i,i,nt,nt
C[N+]1(CC(=O)c2c3ccccc3cc3ccccc23)CCOCC1,nt,i,i[0.0914 µM],nt,nt
COC(=O)C1=C(C)NC(=O)/C1=C\c1ccco1,i,?,i,i,i
CC[C@@]1(c2ccccc2)C(=O)N(C(=O)OC)N1C(=O)OC,nt,1.3µM,i,i,i
CCc1cccc(NC(=O)CCN2C(=O)c3ccccc3Sc3ncccc32)c1,nt,18µM,i,i,nt
CCCOc1ccc(N2C(=O)CC(SCCN)C2=O)cc1 (stereo not given),i,79.4µM,i,i,i
O=c1oc(-c2ccccc2)cc(Cl)c1Cl,i,5.6µM,i,i,i
Cc1coc2c1C(=O)C(=O)c1c-2ccc2c1CCCC2(C)C,i,?,i,?,-39.9
COc1ccc2c(c1)OC1(O)COc3cc(OC)c(OC)cc3C1=C2 (stereo not given),nt,nt,nt,nt,i
Cc1ccc(C)c(S(=O)(=O)ON2C(=O)c3ccccc3C2=O)c1,i,3.2µM,i,i,i
CCCCOc1ccc(C(O)(CC)CCN2CCOCC2)cc1 (stereo not given),i,?,i,i,i
Cc1cc(SCC(=O)c2cccc([N+](=O)[O-])c2)nc(=O)[nH]1,i,i,i,i,nt
COc1ccc(C2CC(=O)N3CN(c4ccc(C)c(Cl)c4)CSC3=C2C#N)cc1 (stereo not given),i,?,i,i,-35.6
Cc1ccccc1NC(=O)COC(=O)c1ccccc1OCC(=O)Nc1ccc(Br)cc1,nt,i,i,nt,nt
CN(C)CCC(=O)C(Cc1ccccc1)c1ccccc1 (stereo not given),nt,0.25µM,i,i,nt
C=CCOc1ccccc1CN(C(=O)CCl)c1ccc2c(c1)OCO2,i,20µM,i,i,i
COc1ccc(OC)c2c1C(=O)C(Cl)=C(Cl)C2=O,i,0.16µM,i,i,-45
Cc1cc(/C=C2\C(=N)N3N=C(c4ccco4)SC3=NC2=O)c(C)n1Cc1ccccc1,i,i,i,?,i
SMILES,GALK inhibitor,TrxR1 inh,TrxR1 substrate,USP1 inh,FBPA coupling cs
O=C(/C=C/c1ccco1)N1CCN(c2ncccn2)CC1,i,40µM,i,i,i
COc1ccc(CCn2c(=S)[nH]c(=O)c3nccnc32)cc1OC,nt,i,i,nt,nt
COC1=C(N)C(=O)c2nc(C)ccc2C1=O,nt,i[11.4 µM],i,7.08µM,nt
O=C1CC(N2CCC(c3nc4ccccc4o3)CC2)C(=O)N1c1ccc(F)cc1 (stereo not given),i,i,i,i,i
CCN(CC)c1ccc(C=Nc2ccc(C)cc2C)c(O)c1,i,i,i,i,i
CC1(C)Cc2c(C#N)c(NCC3CCCO3)nc(-c3ccco3)c2CO1 (stereo not given),i,?,i,i,i
O=S(=O)(Cc1ccccc1)c1nnnn1-c1ccccc1,nt,nt,nt,nt,i
CN(C)CCC(=O)c1ccc(F)cc1,i,1.12µM,i,?,i
COc1ccc2c(c1)C(=O)CC2,nt,i,i,nt,nt
